HCMV inh – inhibitors of human cytomegalovirus. HFF cells, HCMV-luciferase reporter, 72 h; stronger effect = lower value. activity change, negative = inhibition, % at 57.5 µM. 410,000 tested, 4.5% active. AID 1259415; in the data active = activity change below about -60%; inconclusive = no clear call, values can overlap the other calls; inactive = above about -39%
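Cell-based, HFFs, 1000 cells/well, 16 h 37C; cpds in DMSO + HCMV-luc, MOI 1 PFU/cell; 72 h 37C; OneGlo luminescence after 5 min RT; norm. to buffer vs Salinomycin 10uM.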
HCV inh – blocks hepatitis C virus; Huh7.5.1 HCVcc-Cre infection, luciferase reporter, 44 h; Potency, µM (titrated, usually from 41.8 µM), hits mostly inhibitors; 340,000 tested, 3.4% active; active = well fitted inhibition curve with a large enough effect; inconclusive = small, poorly fitted or top-dose-only effect, or another doubt; inactive = no such curve, though single readings can be large or run the other way
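Reporter virus HCVcc-Cre (~0.5 moi) infects cells exposed to compound; seeding density 1,000 cells/well with 4 h settling beforehand. Luminescence, 15 sec read, taken 44 h post-infection following a 15 min RT substrate incubation.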
FMDV antiviral – antivirals against foot and mouth disease virus. FMDV antiviral cell-based qHTS. Potency, µM (doses to about 57.9 µM), hits mostly inhibitors. 410,000 tested, 1.2% active. AID 1159524; calls by dose curve; tested in HEK293T cells; also: read-out not given here; nearly all actives have a fitted effect of over 45% in size
SARS PLpro yeast – SARS-CoV PLP inhibition in yeast. S. cerevisiae expressing SARS-CoV PLpro, growth rescue. Potency, µM (series often up to 32.9 µM), hits mostly activators. 330,000 tested, 0.19% active. AID 485353; calls by dose curve; also: nearly all actives have a fitted effect of over 55% in size
Lassa entry inh – blocks Lassa virus binding to or entry into cells | Potency, µM (doses to about 37.9 µM), usual class: inhibitors | Lassa virus pseudotype entry inhibition, cell reporter | 300,000 tested, 1.2% active | AID 540256; calls by dose curve; tested in HEK293 cells; also: nearly all actives have a fitted effect of over 50% in size
MARV entry inh – Marburg virus entry inhibition. 300,000 tested, 1.8% active. Marburg virus pseudotyped entry inhibition, cell reporter. Potency, µM (titrated, usually from 37.8 µM), most hits filed as inhibitors; calls by dose curve; tested in HEK293 cells
Large screens that a line does not name were inactive; ! = a repeat was not active. Most compounds without a hit are left out; they make up all but 8% or so of the library.

COc1ccc(N(C(=O)c2ccccc2C)S(=O)(=O)c2ccc3c(c2)n(C)c(=O)n3C)cc1	MARV entry inh inconclusive (no result: HCV inh, SARS PLpro yeast)
COc1ccc(OCC(=O)NNC(=S)NC(=O)C2CC2)cc1	Lassa entry inh inconclusive
COc1ccc(-c2cc(C(F)(F)F)n3nc(C(=O)NCCCN4CCOCC4)cc3n2)cc1	HCV inh 11µM
COc1ccc(COC(=O)C2=C(C)NC(=O)NC2c2ccc(OC)cc2)cc1 (stereo not drawn)	HCMV inh -64, HCV inh inconclusive, FMDV antiviral inconclusive (no result: Lassa entry inh, MARV entry inh)
COc1ccc(/C=N/NC(=O)c2ccc(CN3C(=O)c4cccc5cccc3c45)cc2)cc1O	HCV inh inconclusive, MARV entry inh inconclusive
CCC(=Nc1cccc(C(F)(F)F)c1)c1c(O)n(C)c(=O)n(C)c1=O	none
CCOC(=O)N1CCC(NCCNC(=O)c2ccccc2)CC1	HCMV inh -70.0!
CN1CCN(c2ncnc3c2cnn3-c2cccc(Cl)c2)CC1	Lassa entry inh inconclusive (no result: HCV inh, SARS PLpro yeast, MARV entry inh)
Cc1cccc(NC(=O)COc2ccccc2C(=O)NC(C)c2ccccc2)c1 (stereo not drawn)	HCV inh 10µM, Lassa entry inh inconclusive, MARV entry inh inconclusive (no result: HCMV inh)
CN(c1ccccc1)S(=O)(=O)c1ccc(C(=O)N2CCc3ccccc3C2)cc1	HCV inh inconclusive (no result: Lassa entry inh, MARV entry inh)
COc1ccccc1Nc1ncnc2ccccc12	Lassa entry inh inconclusive
O=C(OCc1cn([C@H]2CN(CC3CCCCC3)[C@@H](c3ccc(Cl)cc3)C[C@H]2O)nn1)c1ccccc1	MARV entry inh 14µM (no result: HCMV inh, HCV inh, FMDV antiviral, SARS PLpro yeast, Lassa entry inh)
COc1ccc(NC(=O)C2CCN(c3cc(-c4ccccc4)nc4ncnn34)CC2)cc1OC	HCMV inh -89.4, FMDV antiviral inconclusive, Lassa entry inh inconclusive
COc1ccccc1N1CCN(C(=O)CCn2cnc3onc(-c4ccc(F)cc4)c3c2=O)CC1	none (no result: HCV inh, SARS PLpro yeast, MARV entry inh)
Cc1ccc(-c2nc3cccc(C)n3c2Nc2ccc3c(c2)OCO3)o1	MARV entry inh inconclusive (no result: HCV inh, SARS PLpro yeast)
COc1ccc(CNC(=O)CCC2N=C3c4ccccc4N=C(SCc4ccc(F)cc4)N3C2=O)cc1 (stereo not drawn)	none (no result: HCV inh, SARS PLpro yeast, MARV entry inh)
COc1ccccc1NC(=O)N(Cc1ccco1)Cc1cc2cc(C)cc(C)c2[nH]c1=O	HCV inh 3.2µM, FMDV antiviral inconclusive, Lassa entry inh inconclusive, MARV entry inh inconclusive
COc1ccc(NS(=O)(=O)c2cc(NC(=O)c3cnc(C)cn3)ccc2N2CCCC2)cc1	HCMV inh -65, HCV inh inconclusive, Lassa entry inh inconclusive, MARV entry inh inconclusive
CC(C)[C@@H](C(=O)NC1CCN(Cc2ccccc2)CC1)N1C(=O)N2CCc3c([nH]c4ccccc34)[C@@]2(C)C1=O	HCMV inh -65.2 (no result: Lassa entry inh, MARV entry inh)
CCC(C)Sc1cccc(-c2nc3ccc(C)cn3c2NCc2ccccc2)c1 (stereo not drawn)	FMDV antiviral 32µM! (no result: Lassa entry inh, MARV entry inh)
CCOC(=O)N1CCC(NCCNC(=O)c2ccccc2Cl)CC1	none
O=C1CC(C(=O)N2CCOc3ccc(CN4CCC(Oc5cccnc5)CC4)cc3C2)c2ccccc21 (stereo not drawn)	none (no result: HCMV inh, HCV inh, SARS PLpro yeast, Lassa entry inh, MARV entry inh)
O=C(O)CC1(CC(=O)Nc2cccc(C(=O)O)c2)CCCC1	HCMV inh -102 (no result: Lassa entry inh, MARV entry inh)
CC(=O)c1ccc(N2CCN(C(=O)c3ccccc3SCC(=O)NCc3ccco3)CC2)c(F)c1	HCV inh 13µM, FMDV antiviral inconclusive, MARV entry inh inconclusive (no result: SARS PLpro yeast)
CN(CC(=O)NCc1ccc(F)cc1)S(=O)(=O)c1ccc(Br)s1	HCMV inh -71
COc1cc(C(=O)N/N=C(\c2ccccc2)c2ccccn2)cc(OC)c1OC	HCMV inh -102, HCV inh inconclusive, FMDV antiviral 40µM (no result: Lassa entry inh, MARV entry inh)
CC(C)OCCCN(Cc1ccco1)C(=O)c1cc2c(s1)-c1ccccc1OC2	none (no result: HCV inh, SARS PLpro yeast, Lassa entry inh)
CCCS(=O)(=O)c1ncc(Cl)c(C(=O)N(Cc2ccccc2)Cc2ccco2)n1	HCMV inh -98, FMDV antiviral 16µM, Lassa entry inh inconclusive, MARV entry inh inconclusive (no result: HCV inh, SARS PLpro yeast)
Fc1ccccc1N1CCN(C(c2cccs2)c2nnnn2CCc2ccccc2)CC1 (stereo not drawn)	HCV inh inconclusive, Lassa entry inh inconclusive, MARV entry inh inconclusive
Cc1ccc(NC(=O)Nc2ccccc2)cc1[N+](=O)[O-]	HCV inh inconclusive
O=C(Nc1ccc(S(=O)(=O)Nc2ncccn2)cc1)c1ccc(F)c(S(=O)(=O)N2CCOCC2)c1	none (no result: Lassa entry inh, MARV entry inh)
Cc1ccc(NC(=O)c2cnccn2)c(OC(F)F)c1	HCV inh 13µM
CCOc1cc(C2CC(=O)Nc3nc(SCc4ccccc4)[nH]c(=O)c32)ccc1O (stereo not drawn)	none (no result: HCV inh, SARS PLpro yeast)
COc1ccc(-n2ncc3c(N4CCCCC4)ncnc32)cc1	HCV inh inconclusive, FMDV antiviral 10µM (no result: HCMV inh, Lassa entry inh, MARV entry inh)
